Test results from PubChem BioAssay.
Where “and” joins values, the source holds several entries; their conditions need not be identical. Equal entries are not always repeated. A number with no mark means an inactive call. The rule behind the calls is not given here.

Molecular target: Pantothenate synthetase (Mycobacterium tuberculosis (strain ATCC 25618 / H37Rv)) (UniProt P9WIL5)
Experiment: Coupled enzyme confirmation of inhibitors against recombinant Mtb PanC (AID 375);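 note: 0% = full reaction with vehicle and 100% = no enzyme background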
Settings: coupled enzyme assay; at 10 µM, active compounds read high

Sequence of Pantothenate synthetase (Mycobacterium tuberculosis (strain ATCC 25618 / H37Rv)) (P9WIL5 whole entry, looked up): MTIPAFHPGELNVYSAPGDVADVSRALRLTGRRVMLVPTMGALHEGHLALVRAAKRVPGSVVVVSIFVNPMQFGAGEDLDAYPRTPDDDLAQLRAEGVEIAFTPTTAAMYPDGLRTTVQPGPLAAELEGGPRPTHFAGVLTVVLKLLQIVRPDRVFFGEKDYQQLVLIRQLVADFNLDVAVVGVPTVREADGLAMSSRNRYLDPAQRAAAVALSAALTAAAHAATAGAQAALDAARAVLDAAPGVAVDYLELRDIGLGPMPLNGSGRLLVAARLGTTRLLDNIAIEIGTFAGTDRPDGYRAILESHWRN

Row | Structure (SMILES) | inhibition
1 | COc1cc(CN2CCN(C(=O)CC(C)C)CC2)cc(OC)c1O | 0%
2 | O=C(Nc1ccc(N2CCCC2=O)cc1)c1cccc(F)c1 | 4%
3 | Nc1nc(NC(=O)c2cccs2)nn1-c1ccccc1 | 1%
4 | CCOc1cc(C2Nc3ccccc3C(=O)N2c2ccccc2OC)ccc1O (centres undefined) | 0%
5 | Cc1cc(C)cc(NC(=O)CCNS(=O)(=O)c2ccc3c(c2)oc(=O)n3C)c1 | 0%
6 | Cc1cccc(-n2nc3c(c2NC(=O)CCC2CCCCC2)CS(=O)C3)c1C (centres undefined) | 3%
7 | Cc1csc2nc(CNC(=O)c3ccco3)cn12 | 0%
8 | CC(=O)NC(Cc1c[nH]c2ccccc12)C(=O)OCC(=O)Nc1cc(C)on1 (centres undefined) | 0%
9 | CC(Oc1ccccc1)C(=O)Nc1ccc(S(=O)(=O)NCC2CCCO2)cc1 (centres undefined) | 1%
10 | Cn1cc(Br)c(C(=O)NC2CCCCC2)n1 | 4%
11 | CCc1c(C(=O)N2CCOCC2)csc1C | 0%
12 | Fc1ccc(-c2csc3nnc(SCc4cccnc4)n23)cc1 | 0%
13 | COc1cc(CN(C)CC(=O)c2[nH]c(C)c(C(C)=O)c2C)ccc1OC(F)F | 0%
14 | CC1(C)NC(=O)N(CN2C(=O)NC(C)(C)C2=O)C1=O | 0%
15 | CCc1nnc(NC(=O)CSc2nnc(-c3ccc(OC)cc3)n2C)s1 | 0%
16 | O=c1cnnc(NCc2ccccc2)[nH]1 | 0%
17 | Cc1cccc2sc(NC(=O)Cn3cccc3)nc12 | 0%
18 | Cc1nn(C)cc1NC(=O)CCSc1nc(-c2ccco2)cc(C(F)(F)F)n1 | 0%
19 | CC1=C(C(=O)Nc2ccccc2)C(c2ccco2)C(C#N)=C(SCC(=O)Nc2cccc(C)c2C)N1 (centres undefined) | 1%
20 | CCOC(=O)N1CCN(Cc2nc3c(c(=O)[nH]c(=O)n3C)n2Cc2cc(C)ccc2C)CC1 | 0%

Row | Structure (SMILES) | inhibition
21 | CSc1nnc2c3ccccc3n(CCc3ccccc3)c2n1 | 0%
22 | Cc1ccc(Cn2c(SCC(N)=O)nc3c2c(=O)n(C)c(=O)n3C)cc1 | 0%
23 | O=C(NCc1ccccc1)N1CCn2c(nc3ccccc32)C1 | 3%
24 | CC(Oc1ccccc1)C(=O)N1CCCc2ccccc21 (centres undefined) | 0%
25 | COC(=O)c1cccc(NC(=O)CSc2nnc(COc3ccc(C#N)cc3)n2-c2ccccc2)c1 | 2%
26 | COc1ccc(NC(=O)Nc2ccccc2C)c(OC)c1 | 0%
27 | Cc1noc(/C=C/N(C)C)c1S(=O)(=O)N1CCCC(C(=O)NC2CCCCC2)C1 (centres undefined) | 8%
28 | Nc1ccc(C(=O)O)c(O)c1 | 1% and 0%
29 | Cc1ccc(-c2nn3c(=O)c(C)nnc3s2)cc1 | 0%
30 | CCCCCCn1c(SCC(=O)OC)nc2c1c(=O)[nH]c(=O)n2C | 0%
31 | CC(C)COC(=O)N(C)c1ccc(C(O)(C(F)(F)F)C(F)(F)F)cc1 | 5%
32 | Cc1c(Cl)cccc1N1C(=O)c2ccccc2C1=O | 0%
33 | CCOC(=O)C1=C(C)Nc2ncnn2C1c1ccccc1F (centres undefined) | 6%
34 | OCCNc1nc2ccc(Cl)cc2[nH]1 | 0%
35 | COc1ccccc1C(=O)Nc1ccc(N2CCN(Cc3ccccc3)CC2)cc1 | 0%
36 | O=C(c1ncn[nH]1)N1CCN(c2nc(-c3ccccc3)cs2)CC1 | 5%
37 | O=C(O)c1cc(-c2ccccc2)nc2ccccc12 | 3%
38 | Nc1ccc2[nH]ncc2c1 | 0%
39 | CCOC(=O)C1CCN(C(=O)CCCCn2c(=O)[nH]c3ccccc3c2=O)CC1 | 2%
